# Test results as given in PubChem BioAssay.
# Where “and” joins values, the source holds several entries; their conditions need not be identical. Equal values may be shown once. Calls of active or inactive are those of the source.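 Rule for the calls, unless noted: active = z-score of at least 1.8 in each of two replicates, scored against plate mean and spread of sample wells; inactive = the rest.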
# How the values were obtained:
# [1] = P. berghei load reduction in hepatocytes – cell-based, HepG2, luciferase luminescence, HepG2 viability, primary screen (AID 624349; in the data active = parasite load remaining mostly below about 12%, no sharp cut-off; inactive = mostly above about 10%;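 note: 100% = mean of DMSO negative control wells on the same plate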); settings: P. berghei liver stage in HepG2, luciferase luminescence, concentration not given here; parasite load remaining: stronger effect = lower value; viability: measured here: HepG2 viability without parasites
# [2] = Wnt pathway potentiators raising nuclear beta-catenin – imaging, WNT3A-conditioned medium, mouse C2C12, NPC library, primary screen (AID 1117326; in the data active = nuclear beta-catenin stimulation mostly above about 4.2%, no sharp cut-off; inactive = mostly below about 10%); settings: stronger effect = higher value
# [3] = stimulators of insulin release from INS-1E, primary screen, cell-based, 5 mM glucose, NPC library (AID 1117329;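 active = compound raises insulin release from rat beta cells at 5 mM glucose, no numeric limit stated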); settings: rat INS-1E insulin secretion, at 10 µM, stronger effect = higher value
# [4] = GLP1 release stimulators, primary, NCI-H716, NPC library (AID 1117341;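 active = compound raises GLP1 secretion from the human gut endocrine cells, with no numeric limit stated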); settings: NCI-H716 cells, at 10 µM, stronger effect = higher value
# [5] = viability loss with induced miR-34 in A549 – imaging, A549 dox-inducible miR-34, nuclei and caspase counts, primary screen (AID 1347080;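 active = compounds whose cell count with miR-34 switched on is under 0.7 times the count with it off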); settings: A549 miR-34 inducible, Hoechst nuclei count, 48 h
# [6] = MELAS cybrid and Rieske KO viability enhancers – cell-based, MELAS cybrids, Rieske KO mouse fibroblasts, CellTiter-Glo, primary screen (AID 1508586;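 active = mean z-score across replicates of 1.96 or higher in either the MELAS or the Rieske mutant cell line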;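 note: z relative to plate mean and SD of compound and empty wells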); settings: low glucose
# [7] = galactose survival enhancers in mitochondrial complex I cybrids – cell-based, galactose medium, ATP luminescence, primary screen (AID 1645843); settings: complex I mutant cybrid cells, 72 h, stronger effect = higher value;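 note: positive z means more ATP and so rescue of galactose-driven cybrid death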
# [8] = blockers of polyQ-driven CASP3 activation – cell-based (AID 1583); settings: polyglutamine-induced caspase-3 activation, cell assay; stronger effect = higher value;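 tested at 10 µM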
# [9] = growth inhibition of GSK3B-pretreated HCT116 cells – cell-based, CellTiter-Glo, 0.2 to 20 µM (AID 1117336;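 active = compounds lowering colon cancer cell viability after pretreatment blocking the GSK3B kinase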); settings: HCT116 viability after GSK3B inhibitor, at 20 µM, stronger effect = higher value
# [10] = inhibition of endothelial tube formation, primary screen, imaging, VEGF stimulated, CD31 staining, tube area, NPC library (AID 1117340;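 active = compound that reduces growth-factor-driven endothelial tube area in a mixed cell culture, no cutoff stated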); settings: VEGF-stimulated ADSC/ECFC co-culture, at 10 µM, stronger effect = higher value
# [11] = HCT116 colon cancer cell growth inhibition, primary screen, CellTiter-Glo luminescence, NPC library (AID 1117342;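 active = compounds that lower survival of HCT116 colon cancer cells in the luminescence readout, no numeric limit stated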); settings: at 20 µM (top of the series)
# [12] = reduced SW480 viability measured with CellTiter-Glo, NPC library, primary (AID 1117343;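 active = compounds that lower viability of the colon cancer cells in the luminescence readout, with no numeric limit stated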); settings: CellTiter-Glo luminescence; at 20 µM (top of the series) unless noted
# [13] = NPC library primary testing for decreased DLD-1 cell viability via CellTiter-Glo (AID 1117346;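 active = compounds that lower survival of DLD-1 colon cancer cells in the luminescence readout, no cutoff given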); settings: DLD-1 viability, CellTiter-Glo luminescence; at 20 µM (top of the series)
# [14] = target: 6-phosphogluconate dehydrogenase, decarboxylating (Homo sapiens) (UniProt P52209); test: inhibition of human phosphogluconate dehydrogenase – biochemical, recombinant enzyme, NADPH absorbance, primary screen (AID 1159550;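 active = at least 20% inhibition of 6-phosphogluconate dehydrogenase activity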); settings: recombinant 6PGD, NADPH absorbance 341 nm; at 10 µM; stronger effect = higher value
# [15] = EMT-state selective cytotoxicity in co-culture – imaging, PC-3E GFP, TEM4-18 mCherry, primary screen (AID 1345086;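 active = compounds killing one labelled cell type while sparing the other, by normalised counts and ratio limits, not self-fluorescent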;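 for all read-outs here: cells exposed to compound for 72 h before imaging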;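 for red/green cell ratio (normalised): normalised mesenchymal count divided by normalised epithelial count so high means epithelial killing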); settings: PC-3E GFP / TEM4-18 mCherry co-culture, imaging cell counts, at 1 µM; for red/green cell ratio (normalised): actives lie on both sides, counts scaled to control wells, 1 = unselective
# [16] = compounds altering viability of human ES cells (AID 493140; call rule not given here;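 note: cells exposed to compounds for four days before counting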); settings: human embryonic stem cell survival screen; stronger effect = higher value
# [17] = modulation of C. elegans fzo-1 (AID 1259413; call rule not given here;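 note: fzo-1 mutant C. elegans worms in liquid wells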); settings: C. elegans fzo-1 modulator screen, mean read-out; stronger effect = higher value
# [18] = target: NAD(+) hydrolase SARM1 (Homo sapiens) (UniProt Q6SZW1); test: blocking NAD cleavage by SARM1 SAM-TIR – cell lysate, NAD-Glo luminescence (AID 1508614;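 active = compound whose remaining NAD level is above about 45 nM, limit read from the data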;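 note: higher remaining NAD means stronger inhibition of SARM1 NADase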); settings: SAM-TIR HEK293T lysate NADase, at 1 µM, stronger effect = higher value
# [19] = target: Mitogen-activated protein kinase 7 (Homo sapiens) (UniProt Q13164); test: Gal4-ERK5 driven luciferase induction – cell-based, HTS, primary screen (AID 1508626;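 active = luciferase signal above three times the same-plate solvent-only control wells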;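 note: luciferase driven by Gal4-ERK5 fusion binding five Gal4 sites before minimal TATA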); settings: HeLa Gal4-ERK5 transactivation, 18 h, at 5 µM, stronger effect = higher value
# [20] = stronger effect = lower value, cell number ratio, induced over uninduced
# [21] = measured here: relative caspase fold change +Dox/-Dox
# [22] = measured here: total cells with miR-34 induction, stronger effect = lower value
# [23] = measured here: total cells without miR-34 induction
# [24] = MELAS cybrid survival, CellTiter-Glo 48 h, stronger effect = higher value
# [25] = Rieske KO mouse fibroblast survival, CellTiter-Glo 72 h
# [26] = measured here: epithelial PC-3E GFP cell survival
# [27] = measured here: mesenchymal TEM4-18 mCherry cell survival
# Chain of NAD(+) hydrolase SARM1 (Homo sapiens) (Q6SZW1 whole entry, looked up, the tested form may be a part): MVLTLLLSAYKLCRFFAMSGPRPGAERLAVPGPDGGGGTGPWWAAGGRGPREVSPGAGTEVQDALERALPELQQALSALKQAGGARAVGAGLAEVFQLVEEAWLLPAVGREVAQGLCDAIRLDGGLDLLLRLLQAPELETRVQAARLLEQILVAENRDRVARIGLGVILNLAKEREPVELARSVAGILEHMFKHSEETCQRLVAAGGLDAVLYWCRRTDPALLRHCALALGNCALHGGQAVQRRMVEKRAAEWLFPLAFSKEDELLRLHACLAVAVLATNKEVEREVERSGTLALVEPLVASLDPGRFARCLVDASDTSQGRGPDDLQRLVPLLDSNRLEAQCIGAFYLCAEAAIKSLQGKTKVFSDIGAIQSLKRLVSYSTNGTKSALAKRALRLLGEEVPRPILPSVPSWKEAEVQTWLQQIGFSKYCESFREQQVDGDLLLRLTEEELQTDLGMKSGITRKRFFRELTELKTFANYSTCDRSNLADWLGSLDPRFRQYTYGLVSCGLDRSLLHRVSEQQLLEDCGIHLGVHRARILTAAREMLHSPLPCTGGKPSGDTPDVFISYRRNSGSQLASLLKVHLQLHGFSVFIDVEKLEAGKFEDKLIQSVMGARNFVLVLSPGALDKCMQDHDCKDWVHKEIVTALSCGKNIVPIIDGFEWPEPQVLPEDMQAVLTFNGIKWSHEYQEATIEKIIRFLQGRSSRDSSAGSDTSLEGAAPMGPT
# Chain of Mitogen-activated protein kinase 7 (Homo sapiens) (Q13164 whole entry, looked up, the tested form may be a part): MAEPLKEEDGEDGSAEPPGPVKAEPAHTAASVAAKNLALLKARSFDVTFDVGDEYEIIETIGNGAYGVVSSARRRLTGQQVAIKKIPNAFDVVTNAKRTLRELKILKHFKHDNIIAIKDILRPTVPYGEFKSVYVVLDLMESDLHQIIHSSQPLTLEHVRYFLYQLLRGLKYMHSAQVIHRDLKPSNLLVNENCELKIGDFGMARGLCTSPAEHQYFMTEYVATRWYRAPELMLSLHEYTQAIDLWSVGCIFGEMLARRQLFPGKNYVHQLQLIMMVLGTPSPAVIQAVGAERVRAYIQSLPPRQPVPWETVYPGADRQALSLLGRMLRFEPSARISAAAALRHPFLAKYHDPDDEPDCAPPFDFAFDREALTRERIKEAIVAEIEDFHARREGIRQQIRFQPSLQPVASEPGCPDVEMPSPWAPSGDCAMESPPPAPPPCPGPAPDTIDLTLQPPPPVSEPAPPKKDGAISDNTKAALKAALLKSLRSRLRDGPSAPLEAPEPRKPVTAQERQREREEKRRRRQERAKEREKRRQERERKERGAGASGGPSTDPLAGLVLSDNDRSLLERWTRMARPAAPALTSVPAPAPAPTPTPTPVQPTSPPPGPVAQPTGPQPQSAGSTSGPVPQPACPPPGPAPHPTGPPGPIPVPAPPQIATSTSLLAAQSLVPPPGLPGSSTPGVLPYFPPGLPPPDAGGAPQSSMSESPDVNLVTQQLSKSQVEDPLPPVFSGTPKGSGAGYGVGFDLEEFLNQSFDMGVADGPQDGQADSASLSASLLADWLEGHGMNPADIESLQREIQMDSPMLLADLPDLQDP
# Chain of 6-phosphogluconate dehydrogenase, decarboxylating (Homo sapiens) (P52209 whole entry, looked up): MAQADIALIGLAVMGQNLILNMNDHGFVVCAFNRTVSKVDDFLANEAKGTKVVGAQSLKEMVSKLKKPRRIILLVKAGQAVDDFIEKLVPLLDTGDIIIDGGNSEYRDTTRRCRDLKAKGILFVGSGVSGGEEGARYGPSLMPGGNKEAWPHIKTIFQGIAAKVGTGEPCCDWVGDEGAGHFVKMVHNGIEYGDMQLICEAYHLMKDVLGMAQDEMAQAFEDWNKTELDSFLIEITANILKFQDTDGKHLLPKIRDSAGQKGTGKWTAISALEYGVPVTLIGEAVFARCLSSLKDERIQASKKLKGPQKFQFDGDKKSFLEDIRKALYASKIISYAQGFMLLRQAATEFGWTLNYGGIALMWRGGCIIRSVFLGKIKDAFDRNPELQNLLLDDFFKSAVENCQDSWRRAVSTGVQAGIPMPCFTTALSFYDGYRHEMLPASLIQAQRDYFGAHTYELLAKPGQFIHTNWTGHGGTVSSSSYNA
structure (smiles),measurement,setting,value
O=C(CCCN1CCC(O)(c2cccc(C(F)(F)F)c2)CC1)c1ccc(F)cc1,parasite load remaining,[1],27% (inactive)
same,viability,[1],66%
same,nuclear beta-catenin stimulation,[2]; at 10 µM,14.8% (inactive)
same,nuclear beta-catenin stimulation,"[2]; stimulation, at 2 µM",-1.1%
same,insulin secretion stimulation,[3],-0.35% (inactive)
same,GLP1 secretion stimulation,[4],5.6% (inactive)
same,fold change,[5]; [20],1.01 (inactive) and 0.873 (inactive)
same,fold change,[5]; [21],0.77 and 1.63
same,cell count,[5]; [22],10300 and 9050
same,cell count,[5]; [23],10200 and 10400
same,z-score,[6]; [24],-0.508 (inactive)
same,z-score,[6]; [25],-1.07
same,z-score,[7],-1 (inactive) and -0.885 (inactive)
CNS(=O)(=O)CCc1ccc2[nH]cc(C3CCN(C)CC3)c2c1,nuclear beta-catenin stimulation,[2]; at 10 µM,0.7% (inactive)
same,nuclear beta-catenin stimulation,"[2]; stimulation, at 2 µM",0.4%
same,insulin secretion stimulation,[3],0.5% (inactive)
same,GLP1 secretion stimulation,[4],-4.5% (inactive)
same,fold change,[5]; [20],1.03 (inactive) and 0.889 (inactive)
same,fold change,[5]; [21],0.856 and 0.863
same,cell count,[5]; [22],10300 and 7800
same,cell count,[5]; [23],9960 and 8780
same,z-score,[6]; [24],-0.419 (inactive)
same,z-score,[6]; [25],0.51
same,z-score,[7],-0.035 (inactive)
Cc1ccc(O)cc1,inhibition,[8],26.8%
same,parasite load remaining,[1],125% (inactive) and 76.1% (inactive)
same,viability,[1],68.3% and 96.4%
same,nuclear beta-catenin stimulation,[2]; at 10 µM,0.9% (inactive)
same,nuclear beta-catenin stimulation,"[2]; stimulation, at 2 µM",13.3%
same,viability decrease,[9],4.4% (inactive)
same,tube area decrease,[10],-11.8% (inactive)
same,inhibition of viability,[11],13.6% (inactive)
same,viability decrease (inhibition),[12],-6.4% (inactive)
same,viability decrease (inhibition),[13],-0.4% (inactive)
same,inhibition,[14],-1.83% (inactive)
same,red/green cell ratio (normalised),[15],1.31 (inactive)
same,normalised cell number,[15]; [26],1.05
same,normalised cell number,[15]; [27],1.37
same,fold change,[5]; [20],0.843 (inactive)
same,fold change,[5]; [21],3.01
same,cell count,[5]; [22],10700
same,cell count,[5]; [23],12700
CC(COc1ccccc1)NN (stereo not drawn),nuclear beta-catenin stimulation,[2]; at 10 µM,1.8% (inactive)
same,nuclear beta-catenin stimulation,"[2]; stimulation, at 2 µM",5.4%
same,viability decrease,[9],26.7% (inactive)
same,tube area decrease,[10],1.6% (inactive)
same,inhibition of viability,[11],8% (inactive)
same,viability decrease (inhibition),[12],19.2% (inactive)
same,viability decrease (inhibition),[13],7.4% (inactive)
O=C(O)CCc1nc(-c2ccccc2)c(-c2ccccc2)o1,survival,[16],5.67 (inactive)
same,insulin secretion stimulation,[3],1.3% (inactive)
same,viability decrease,[9],-61.8% (inactive)
same,tube area decrease,[10],-17.6% (inactive)
same,GLP1 secretion stimulation,[4],2.2% (inactive)
same,inhibition of viability,[11],9.15% (inactive)
same,viability decrease (inhibition),[12],8.7% (inactive)
same,viability decrease (inhibition),[13],-5.7% (inactive)
same,inhibition,[14],-3.27% (inactive)
same,mean signal,[17],247 (inactive)
same,red/green cell ratio (normalised),[15],1.03 (inactive)
same,normalised cell number,[15]; [26],1.14
same,normalised cell number,[15]; [27],1.18
same,z-score,[6]; [24],-0.226 (inactive) and -0.656 (inactive)
same,z-score,[6]; [25],-0.145 and -0.466
same,remaining NAD,[18],10 nM (inactive)
same,luciferase signal,[19],44 AU (inactive)
same,z-score,[7],0.9 (inactive) and 1.19 (inactive)
CCCC(=O)Nc1ccc(OCC(O)CNC(C)C)c(C(C)=O)c1 (stereo not drawn),inhibition,[8],-2.9%
same,survival,[16],12.1 (inactive)
same,insulin secretion stimulation,[3],0.7% (inactive)
same,viability decrease,[9],-32% (inactive)
same,tube area decrease,[10],13.3% (inactive)
same,GLP1 secretion stimulation,[4],0.9% (inactive)
same,inhibition of viability,[11],2.87% (inactive)
same,viability decrease (inhibition),[12],15.1% (inactive)
same,viability decrease (inhibition),[13],-8.8% (inactive)
same,inhibition,[14],5.09% (inactive)
same,mean signal,[17],238 (inactive)
same,red/green cell ratio (normalised),[15],0.87 (inactive)
same,normalised cell number,[15]; [26],1.07
same,normalised cell number,[15]; [27],0.93
same,z-score,[6]; [24],-0.162 (inactive) and 0.587 (inactive)
same,z-score,[6]; [25],-0.138 and 0.913
same,remaining NAD,[18],10 nM (inactive)
same,luciferase signal,[19],60 AU (inactive)
same,z-score,[7],1.51 (inactive)
CCn1cc(C(=O)O)c(=O)c2ccc(C)nc21,inhibition,[8],1.35%
same,survival,[16],18 (inactive)
same,insulin secretion stimulation,[3],-1.7% (inactive)
same,viability decrease,[9],10.1% (inactive)
same,tube area decrease,[10],2% (inactive)
same,GLP1 secretion stimulation,[4],3.3% (inactive)
same,inhibition of viability,[11],10.9% (inactive)
same,viability decrease (inhibition),[12],30.9% (inactive)
same,viability decrease (inhibition),[13],-0.43% (inactive)
same,inhibition,[14],-7.36% (inactive)
same,mean signal,[17],268 (inactive)
same,red/green cell ratio (normalised),[15],0.88 (inactive)
same,normalised cell number,[15]; [26],1.09
same,normalised cell number,[15]; [27],0.97
same,remaining NAD,[18],10 nM (inactive)
same,luciferase signal,[19],44 AU (inactive)
COc1ccc2cc([C@H](C)C(=O)O)ccc2c1,inhibition,[8],-27.8%
same,survival,[16],2.08 (inactive)
same,insulin secretion stimulation,[3],-0.7% (inactive)
same,viability decrease,[9],-21% (inactive)
same,tube area decrease,[10],16.3% (inactive)
same,GLP1 secretion stimulation,[4],-1.7% (inactive)
same,inhibition of viability,[11],-1.1% (inactive)
same,viability decrease (inhibition),[12],30.2% (inactive)
same,viability decrease (inhibition),[13],-14.8% (inactive)
same,inhibition,[14],-2.26% (inactive)
same,mean signal,[17],264 (inactive)
same,red/green cell ratio (normalised),[15],1.07 (inactive)
same,normalised cell number,[15]; [26],1.19
same,normalised cell number,[15]; [27],1.27
same,z-score,[6]; [24],0.168 (inactive)
same,z-score,[6]; [25],-0.681
same,remaining NAD,[18],10 nM (inactive)
same,luciferase signal,[19],36 AU (inactive)
same,z-score,[7],0.36 (inactive) and 0.18 (inactive) and 0.675 (inactive)
COCCCOc1ccnc(CS(=O)c2nc3ccccc3[nH]2)c1C (stereo not drawn),parasite load remaining,[1],32% (inactive) and 56.4% (inactive)
same,viability,[1],108% and 71%
same,nuclear beta-catenin stimulation,[2]; at 10 µM,0% (inactive)
same,nuclear beta-catenin stimulation,"[2]; stimulation, at 2 µM",9.8%
same,viability decrease,[9],32.7% (inactive)
same,inhibition of viability,[11],20.2% (inactive)
same,viability decrease (inhibition),[12],4.6% (inactive)
same,viability decrease (inhibition),[13],-10.8% (inactive)
same,mean signal,[17],232 (inactive)
same,red/green cell ratio (normalised),[15],0.79 (inactive)
same,normalised cell number,[15]; [26],1.16
same,normalised cell number,[15]; [27],0.91
same,fold change,[5]; [20],0.932 (inactive) and 0.863 (inactive)
same,fold change,[5]; [21],1.16 and 3.79
same,cell count,[5]; [22],9170 and 10700
same,cell count,[5]; [23],9840 and 12400
same,remaining NAD,[18],10 nM (inactive)
same,luciferase signal,[19],200 AU (inactive)
same,z-score,[7],-0.225 (inactive)
O=C(O)C1CCC1,nuclear beta-catenin stimulation,[2]; at 10 µM,-0.9% (inactive)
same,nuclear beta-catenin stimulation,"[2]; stimulation, at 2 µM",6.2%
same,viability decrease,[9],-0.7% (inactive)
same,inhibition of viability,[11],13.6% (inactive)
same,viability decrease (inhibition),[12],1.4% (inactive)
same,viability decrease (inhibition),[13],6.3% (inactive)
CC12CCC(CC1)C(C)(C)O2,inhibition,[8],20.8%
same,nuclear beta-catenin stimulation,[2]; at 10 µM,1.8% (inactive)
same,nuclear beta-catenin stimulation,"[2]; stimulation, at 2 µM",17.2%
same,viability decrease,[9],4.1% (inactive)
same,inhibition of viability,[11],7.2% (inactive)
same,viability decrease (inhibition),[12],5% (inactive)
same,viability decrease (inhibition),[13],4.4% (inactive)
same,inhibition,[14],-15.6% (inactive)
same,red/green cell ratio (normalised),[15],0.83 (inactive)
same,normalised cell number,[15]; [26],1.13
same,normalised cell number,[15]; [27],0.94
same,remaining NAD,[18],10 nM (inactive)
